MARV entry inh = Marburg virus entry inhibition | Marburg virus pseudotyped entry inhibition, cell reporter | Potency, µM (top dose mostly 37.8 µM), inactives show at the highest dose activity change, negative = inhibition, usual class: inhibitors | 300,000 tested, 1.8% active | AID 540276; calls by dose curve; tested in HEK293 cells; further: potency means the concentration at half of the fitted maximal effect; on the % scale 0 is the no-effect control and ±100 the full control effect
HCV inh = HCV inhibition. Huh7.5.1 HCVcc-Cre infection, luciferase reporter, 44 h. Potency, µM (top dose mostly 41.8 µM), for inactives: at the highest dose activity change, negative = inhibition, actives largely listed as inhibitors. 340,000 tested, 3.4% active; active means well fitted inhibition curve with a large enough effect; inconclusive means small, poorly fitted or top-dose-only effect, or another doubt; inactive means no such curve, though single readings can be large or run the other way; further: potency means the concentration at half of the fitted maximal effect; on the % scale 0 is the no-effect control and ±100 the full control effect
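A cell-based infection assay in which seeded cells (1,000 per well) receive test compound after 4 h, are inoculated with HCVcc-Cre at approximately 0.5 moi, and are incubated 44 h before luminescence detection.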
Shiga inhibitor = blocks Shiga toxin action in Vero cells | inhibition, % at 38.7 µM | 290,000 tested, 9.2% active | Vero cells, Shiga toxin protein synthesis inhibition reporter | AID 2315; in the data active means inhibition mostly above about 28%, no sharp cut-off; inactive means mostly below about 43%; further: 0% is about no effect
CHX counter = counter-screen hit for Shiga toxin inhibitors, cycloheximide; cell reporter, cycloheximide protein synthesis inhibition counterscreen; max response, %; 300,000 tested, 12% active; in the data active means max response mostly above about 13%, no sharp cut-off; inactive means mostly below about 14%; further: read at 38.3 µM for the half of the compounds with a filed dose; 0% is about no effect
FMDV antiviral = foot and mouth disease virus antiviral activity. 410,000 tested, 1.2% active. Potency, µM (highest dose often 57.9 µM), for inactives: top-dose activity change, negative = inhibition, usual class: inhibitors. FMDV antiviral cell-based qHTS; calls by dose curve; tested in HEK293T cells; further: read-out not given here; potency means the concentration at half of the fitted maximal effect; on the % scale 0 is the no-effect control and ±100 the full control effect; nearly all actives have a fitted effect of over 45% in size
Lassa entry inh = inhibitors of Lassa virus binding or cell entry; Lassa virus pseudotype entry inhibition, cell reporter; Potency, µM (highest dose often 37.9 µM), for the others: top-dose activity change, negative = inhibition, actives largely listed as inhibitors; 300,000 tested, 1.2% active; AID 540256; calls by dose curve; tested in HEK293 cells; further: potency means the concentration at half of the fitted maximal effect; on the % scale 0 is the no-effect control and ±100 the full control effect; nearly all actives have a fitted effect of over 50% in size
Numbers without * were called inactive; ? = inconclusive; . = not tested or not shown; + = active, no number; [ ] = remark or other dose. The list is not random: actives were taken first. Their share in the collection is about 13%.

SMILES	MARV entry inh	HCV inh	Shiga inhibitor	CHX counter	FMDV antiviral	Lassa entry inh
Cn1c(SCC(=O)Nc2ccccc2F)nnc1-c1cccs1	-1.9%[46.1 µM]	-8.5%	43.4*	26.0	66.4%	.
Cc1c(C(=O)NN)[nH]c2ccc([N+](=O)[O-])cc12	?	-10.0%	-3.1	10.6	-1.0%	-17.9%
Cc1ccc(/C=N/N=C/c2ccc(C)cc2)cc1	7.0%	1.1%	74.3*	36.5*	44.8%	2.6%
O=C(Nc1nnc(SCc2ccc(F)cc2)s1)C1CC(=O)N(c2ccc3c(c2)OCCO3)C1 (centres undefined)	-8.2%	12.7%	0.7	15.4*	-13.0%	3.5%
CC(C)(C)OC(=O)N(Cc1ccccc1)Cc1ccc(OCc2cccc(NC(=O)C3CC3)c2)cc1	.	?	.	.	14.1µM*	.
Cc1ccccc1C(=O)N1CCc2ccccc2C1	-4.2%	7.2%	43.5	18.7*	.	19.6%
CC(Oc1ccc2oc(-c3ccccc3)c(C(=O)O)c2c1)C(=O)O (centres undefined)	7.3%	20.9%	-0.8	-2.4	12.5%	1.1%
CC(NC(N)=O)C(=O)Nc1ccc(Cl)c(S(=O)(=O)Nc2ccc(Cl)cc2)c1 (centres undefined)	.	19.3%	-13.6	6.0	45.7%	.
Cc1ccc(S(=O)(=O)N2C[C@H]3C(=O)C[C@@H](c4ccccc4)N(S(=O)(=O)c4ccc(C)cc4)[C@H]3C[C@H]2c2ccccc2F)cc1	.	.	.	.	-2.6%	.
COc1cc(O)c(C(CCN2CCCCC2)c2cc(OC)c(OC)c(OC)c2)c(OC)c1 (centres undefined)	0.0%	?	-2.7	-2.6	-0.2%	.
CC1(C(=O)NS(=O)(=O)c2cccc(C#N)c2)CCN1C(=O)C/C=C/c1ccccc1 (centres undefined)	.	.	.	.	4.0%	.
Cc1ccccc1Cn1c(C)cc(C)c(C#N)c1=O	?	13.0%	-13.6	1.8	-4.0%	3.5%
COc1cc(/C=C2/C(=O)NC(=O)N(c3ccccc3)C2=O)ccc1O	?	14.5%	-12.0	-2.9	-22.0%	-3.0%
O=C(Nc1cccc(NC(=O)c2ccc(Cl)cc2Cl)c1)c1cccnc1	?	31.6µM*	17.2	9.9	?	.
O=C(c1ccc(S(=O)(=O)Nc2ccccc2F)cc1)N1CCN(c2ccccn2)CC1	.	4.47µM*	.	.	?	.
Cc1ccc(NC(=S)N/N=C2/CCCCc3ccccc32)cc1	.	-22.4%	23.2	16.7*	24.4%	.
Cc1ccc(NC(=O)CC2(CC(=O)O)CCCC2)cc1	23.5%	9.2%	-4.7	-3.1	13.8%	15.9%
CN(C)CCNC(=O)c1cccc2nc3c(ccc4ccccc43)nc12	?	7.94µM*	.	.	-23.5%	?
COc1ccc(Br)cc1/C=C/c1ccc2cccc(O)c2n1	-1.2%[46.1 µM]	?	44.4	23.6	-15.1%	-20.0%[46.1 µM]
Cc1nc(N)sc1N=Nc1ccccc1C(F)(F)F	?	-27.7%	112.2*	44.7*	35.3%	-5.3%[46.1 µM]
Nc1c(C(=O)c2ccc(Cl)cc2)sc2nc3c(cc12)CCC3	?	8.9%	25.9	31.7*	23.5%	-5.3%
CC(C)(C)OC(=O)N(CCc1ccccc1)Cc1ccccc1OCc1ccc(NC(=O)C2CCC2)cc1	.	0.562µM*	.	.	-19.4%	.
CCc1ccc([C@@H]2CC(=O)[C@@H]3CN(S(=O)(=O)c4ccccc4)[C@H](c4ccc(OC)cc4)C[C@@H]3N2S(=O)(=O)c2ccc(C)cc2)cc1	.	.	.	.	-23.4%	.
O=c1sc2ccccc2n1COc1ccc(Cl)cc1	20.4%	-18.7%	71.8	35.0*	15.1%	4.7%
CCOC(=O)c1ccc(OCCOc2ccccc2C)cc1	-8.4%	7.1%	.	33.6*	0.0%	?
SMILES	MARV entry inh	HCV inh	Shiga inhibitor	CHX counter	FMDV antiviral	Lassa entry inh
COc1ccc(-n2nc(C)cc2N)cc1	.	8.4%	9.8	-1.0	0.0%	.
C[C@H](CO)N1C[C@H](C)[C@@H](CN(C)S(=O)(=O)c2ccccc2)Oc2c(NC(=O)Nc3ccc(C(F)(F)F)cc3)cccc2C1=O	.	?	.	.	-29.8%	.
COc1ccc(Cl)cc1NC(=O)CN(C)C(=O)CN1C(=O)NC2(CCCC2)C1=O	?	22.3%	.	.	-12.6%	?
CC(=O)c1cccc(NC(=O)Cc2ccc(NC(=O)N3CCCCc4ccccc43)cc2)c1	.	.	.	.	-27.3%	18.7%[46.1 µM]
Nc1c(C(=O)O)sc2nc3c(cc12)CCCC3	.	11.8%	3.8	-1.2	-3.7%	.
CCn1c(C(=O)N2CCc3ccccc3C2)cc2oc3ccccc3c21	-28.1%	-28.3%	7.2	6.2	-6.4%	-9.2%
N#Cc1nc(-c2cccs2)oc1NCc1ccccc1	5.9%[46.1 µM]	5.8%	29.0	24.2*	9.9%	17.5%
Cc1nnc(C)n1/N=C/c1ccc(O)cc1	1.6%	11.3%	-4.9	0.8	-11.0%	9.7%
Cc1ccc(Cl)cc1N1CCN(C(=O)c2ccc3c(c2)N(Cc2ccc(F)cc2)CCS3)CC1	2.4%[46.1 µM]	.	.	.	-21.9%	2.1%[46.1 µM]
O=C(Nc1ccc(-c2noc(-c3cccs3)n2)cc1)c1cccnc1	?	?	59.0*	26.6*	-6.6%	?
COc1ccccc1-c1nc2c(c(SCc3ccc(F)cc3Cl)n1)Cc1c(CO)cnc(C)c1O2	.	.	.	.	-5.9%	14.4%[46.1 µM]
COc1ccc(C(=O)NNC(=O)C(NC(=O)c2ccccc2NC(=O)c2ccco2)C(C)C)cc1 (centres undefined)	16.9%[46.1 µM]	4.4%	12.2	-3.0	-17.4%	-2.0%
COc1cc(NC(=O)[C@@H](NC(=O)c2ccco2)C(C)C)c(OC)cc1NC(=O)c1ccccc1	?	7.94µM*	14.7	-2.1	-6.5%	-6.7%
O=C(Nc1nc2ccccc2s1)c1ccc(S(=O)(=O)N2CCCC2)cc1	.	.	.	.	11.3%	?
NS(=O)(=O)c1ccc(NC(=O)c2ccc3c(c2)CCN3S(=O)(=O)c2ccccc2)cc1	-2.7%[46.1 µM]	31.6µM*	-8.2	-2.4	-29.7%	-15.1%[46.1 µM]
CC(=O)c1ccc(NC(=S)N2CCCC2)cc1	23.4%[46.1 µM]	9.8%	29.9	17.5*	25.7%	11.3%[46.1 µM]
O=C1c2ccccc2C(=O)N1CCc1csc(-c2ccccc2)n1	-21.6%	-19.0%	35.8*	18.2*	-0.4%	-26.6%
CC(C)n1c(=O)c2oc3ccccc3c2n(Cc2ccccc2F)c1=O	.	.	.	.	-25.8%	15.4%[46.1 µM]
O=C(c1cc2ccccc2oc1=O)N(Cc1cccs1)Cc1ccccc1Cl	-0.8%	-10.9%	60.4*	44.6*	29.2%	?
S=c1[nH]nc(-c2ccncc2)n1/N=C/c1cccc2ccccc12	.	2.2%	4.5	1.2	.	.
